5 compounds from PubChem BioAssay can be followed below.

Test [1] can be described thus: rapamycin-like changes in RPL19A-GFP expression – cell-based, S. cerevisiae, multiplex flow cytometry, primary screen (AID 1862; in the data active means percent of DMSO control GFP below about 86%;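 further: lower values mimic rapamycin by blocking the RPL19A rise seen in DMSO cells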). The note with it: S. cerevisiae RPL19A-GFP strain, flow cytometry fluorescence, 3 h; at 10 µM; stronger effect = lower value.
Test [2] is described as follows: TOR pathway GLN3 branch reporter MEP2-GFP changes – S. cerevisiae, multiplex flow cytometry, primary screen (AID 1867;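 active means GFP response, as percent of the DMSO control, above the screen-wide mean plus 3 SD, about 139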;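 further: median GFP channel fluorescence of barcode-gated MEP2-GFP cells measured by flow cytometry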). Conditions: S. cerevisiae MEP2-GFP strain, 3 h, at 10 µM, stronger effect = higher value, 100% means same as DMSO wells. On the technique in general: A flow cytometer gives signals particle by particle.
Test [3] in a line: TOR pathway RTG branch CIT2 reporter changes – S. cerevisiae, GFP fusion, multiplex flow cytometry, primary screen (AID 1870;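 active means percent response above a set limit, the screen-wide mean plus 3 SD, cut at about 130% in these data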;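 further: barcoded CIT2-GFP strain pooled with four other GFP strains with rapamycin as positive control; median GFP fluorescence per well over plate mean of DMSO wells so 100% = DMSO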). Conditions: S. cerevisiae CIT2-GFP expression, 3 h, at 10 µM, stronger effect = higher value.
Test [4] can be described thus: TOR pathway LAP4-GFP level changes – S. cerevisiae, multiplex flow cytometry, primary screen (AID 1873;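 active means GFP signal, as percent of the solvent control, above the screen mean plus 3 SD, about 149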). The note with it: S. cerevisiae LAP4-GFP expression, 3 h, at 10 µM, stronger effect = higher value.
A short description of test [5]: yeast AGP1-GFP level changes, GLN3 branch – cell-based, multiplex flow cytometry, S. cerevisiae, primary screen (AID 1887;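 active means GFP signal above the screen-wide mean plus 3 SD, that is over about 124.5% of the solvent control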;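 further: AGP1-GFP fusion strain of S. cerevisiae within a five-strain barcoded multiplex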). The note with it: 3 h, at 10 µM, stronger effect = higher value.
Test [6] is described as follows: reduced mouse 2C T cell binding to pMHC/ICAM-1 vesicles – MLPCN validation set, flow cytometry, LFA-1/ICAM-1 modulator project, pilot screen (AID 2523;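 active means response below a set limit, under 55% cells CD8-positive and vesicle-bound, and CD8 cells' 90th-percentile brightness under 279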;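 on vesicle binding response: mean PE anti-B7-1 fluorescence of CD8+ cells relative to row control; 100% = QL9-loaded vesicles with DMSO vehicle in the same plate row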). The note with it: 2C mouse CD8+ T cells, at 7 µM, stronger effect = lower value; double positive events: measured here: CD8+/vesicle+ event percentage.
Test [7] addresses Integrin beta-1 (Homo sapiens) + Integrin alpha-4 (Homo sapiens) (UniProt P13612+P05556). As to the kind of experiment: alpha4beta1 integrin LIBS antibody binding reduction – U937 cells, HUTS-21 mAb, flow cytometry, validation set, VLA-4 allosteric modulator project, pilot screen (AID 2674;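 active means inhibition above 50%, about 3 SD of the validation set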;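 further: antibody binding induced by the VLA-4 ligand LDV present at three times its Kd; 0% = LDV ligand with antibody and no compound and 100% = antibody without LDV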). Conditions: HUTS-21 LIBS mAb binding, at 6.7 µM, stronger effect = higher value, binding induced by LDV ligand.

A short description of test [8]: calorie-restriction mimetic ROS inhibitors, yeast – validation compound set, pilot screen (AID 2706;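 active means superoxide response below 65% of plate, a cut near 3 SD across the whole screen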;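 further: yeast exposed to compound for one week at 30 degrees C before staining; 100% = mean of all compound wells on the same plate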). The note with it: S. cerevisiae aging, superoxide DHE fluorescence; at 10 µM; stronger effect = lower value.
In test [9] the target is Beta-adrenergic receptor kinase 1 (Homo sapiens) (UniProt P25098). As to the kind of experiment: GRK2 binders displacing RNA aptamer, biochemical, validation, human GRK2, bead flow cytometry (AID 488806;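 active means aptamer binding inhibition above 30%, about 3 SD of noise from non-fluorescent compounds; inactive means inhibition at or below 30%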). The note with it: bead-bound GRK2, FAM-aptamer displacement, at 10 µM, stronger effect = higher value.
In test [10] the target is Beta-2 adrenergic receptor (Homo sapiens) (UniProt P07550). As to the kind of experiment: agonist-induced loss of surface beta2AR – cell-based, FAP fluorogen, flow cytometry, validation set, pilot screen (AID 504459;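 active means percent response above 42, roughly 3 SD of non-fluorescent test compounds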;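 further: agonist-driven loss of surface beta2AR via internalization measured by FAP dye flow cytometry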). The note with it: Am2.2-beta2AR cells, at 10 µM, stronger effect = higher value.
Test [11] addresses AP-2 complex subunit beta (Homo sapiens) (UniProt P63010). As to the kind of experiment: beta-arrestin/AP2 interaction blockers – biochemical, validation set, GST-AP2 beads, flow cytometry, pilot screen (AID 504541;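 active means inhibition above 54%, about 3 SD of non-fluorescent compounds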;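 further: AP2 carries R879A mutation and is captured from E. coli lysate; bead-bound FITC arrestin peptide fluorescence measuring arrestin peptide binding to AP2; 0% = DMSO wells and 100% = excess unlabeled arrestin peptide control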). Conditions: FITC arrestin peptide, at 10 µM, stronger effect = higher value, AP2 beta2 appendage fragment, R879A mutant.
Test [12] is described as follows: cytosolic pH regulators acting via V-ATPase – S. cerevisiae, pHLuorin, HTS validation (AID 504600; in the data active means response above about 15%;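 further: plate controls were DMSO for no effect and reference compound for full effect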). The note with it: V-ATPase proton transport, at 10 µM, stronger effect = higher value.
Test [13] relates to anti-desmoglein-3 scFv antibody binding to human DSG3. The experiment in a line: blockers of pathogenic pemphigus antibody–desmoglein-3 binding – biochemical, validation compound set, bead-based, flow cytometry, pilot screen (AID 588368;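 active means binding below the plate cutoff, the plate median minus 3 SD, with a reading above zero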;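 further: signal is the median channel fluorescence of bead-bound GFP antibody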). Conditions: Protein G beads, DSG3-Fc, scFv-GFP binding, at 10 µM, stronger effect = lower value.
A short description of test [14]: Nile Red efflux blockade in pump-expressing yeast – validation compound set, multiplex, phenotypic, pilot screen (AID 588506;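 active means efflux inhibition above 0.42, the validation set average plus 4 SD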;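 further: Nile Red retained in cells so higher fluorescence means more efflux inhibition; 0 = negative control wells and 1 = enniatin B 25 µM full block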). Conditions: S. cerevisiae pump-expressing triplex, Nile Red efflux flow cytometry; at 10 µM; stronger effect = higher value; the pumps come from Candida albicans.
In test [15] the target is ATP-binding cassette sub-family B member 6 (Homo sapiens) (UniProt Q9NP58). The experiment in a line: blockers of ABCB6-driven porphyrin uptake – K562-ABCB6 cells, flow cytometry, validation set, pilot screen (AID 588550).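 Further: 0% = DMSO wells and 100% = benzethonium chloride 70 µM positive control.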 Conditions: K562-ABCB6 porphyrin accumulation, 1 h, at 10 µM, stronger effect = higher value.
Test [16] can be described thus: AML differentiation inducers, ER-HoxA9 marrow cells – cell-based, GFP/MAC1 double positive, flow cytometry, validation set, primary screen (AID 588685;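 active means differentiation response of at least 50%, scaled between solvent and reference control, from cells with both markers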;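 further: compound exposure lasts four days before antibody staining and flow analysis; 0% = DMSO wells and 100% = 5 µM fulvestrant positive control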). Conditions: stronger effect = higher value, normalized: vehicle 0, fulvestrant 100.

Results filed as inconclusive are left out. The source made the active and inactive calls.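 How the source made its calls, unless noted: active means inhibition above the screen-wide mean plus 3 SD, about 51%; inactive means the rest.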

The inhibition is the drop in the measured response relative to a control, in per cent.

Chain of ATP-binding cassette sub-family B member 6 (Homo sapiens) (Q9NP58 whole entry, looked up): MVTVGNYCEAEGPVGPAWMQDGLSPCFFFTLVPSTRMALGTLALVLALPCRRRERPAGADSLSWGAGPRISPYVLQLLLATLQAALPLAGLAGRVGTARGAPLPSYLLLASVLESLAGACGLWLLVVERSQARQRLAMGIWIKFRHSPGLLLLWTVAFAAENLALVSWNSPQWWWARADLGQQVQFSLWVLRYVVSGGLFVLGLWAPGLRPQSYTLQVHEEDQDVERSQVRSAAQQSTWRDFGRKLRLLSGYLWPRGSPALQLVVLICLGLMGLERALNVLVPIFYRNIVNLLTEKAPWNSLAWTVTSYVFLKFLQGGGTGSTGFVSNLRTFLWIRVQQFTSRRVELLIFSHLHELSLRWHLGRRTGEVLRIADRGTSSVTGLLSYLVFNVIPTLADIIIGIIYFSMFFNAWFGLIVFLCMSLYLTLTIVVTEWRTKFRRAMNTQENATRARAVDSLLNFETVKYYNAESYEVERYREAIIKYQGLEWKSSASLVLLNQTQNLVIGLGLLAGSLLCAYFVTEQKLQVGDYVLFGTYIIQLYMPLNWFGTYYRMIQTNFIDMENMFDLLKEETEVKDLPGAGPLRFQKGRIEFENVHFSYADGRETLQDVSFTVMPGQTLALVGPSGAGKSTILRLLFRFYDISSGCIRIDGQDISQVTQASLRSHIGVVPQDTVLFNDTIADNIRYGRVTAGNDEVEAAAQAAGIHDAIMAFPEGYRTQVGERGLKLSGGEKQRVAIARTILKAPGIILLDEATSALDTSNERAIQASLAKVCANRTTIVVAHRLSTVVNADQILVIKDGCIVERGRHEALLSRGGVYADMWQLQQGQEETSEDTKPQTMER
Chain of Beta-2 adrenergic receptor (Homo sapiens) (P07550 whole entry, looked up): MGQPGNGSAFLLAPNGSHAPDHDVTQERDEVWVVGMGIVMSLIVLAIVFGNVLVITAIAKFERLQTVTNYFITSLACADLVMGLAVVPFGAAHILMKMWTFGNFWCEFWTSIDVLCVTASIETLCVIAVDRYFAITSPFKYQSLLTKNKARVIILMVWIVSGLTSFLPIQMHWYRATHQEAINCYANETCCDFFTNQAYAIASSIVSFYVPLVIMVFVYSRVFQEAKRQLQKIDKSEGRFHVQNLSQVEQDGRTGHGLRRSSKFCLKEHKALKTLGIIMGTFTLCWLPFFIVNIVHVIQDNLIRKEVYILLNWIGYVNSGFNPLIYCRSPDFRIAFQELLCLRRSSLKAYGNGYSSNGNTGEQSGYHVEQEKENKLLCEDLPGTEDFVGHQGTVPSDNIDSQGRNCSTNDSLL
Chain of Beta-adrenergic receptor kinase 1 (Homo sapiens) (P25098 whole entry, looked up): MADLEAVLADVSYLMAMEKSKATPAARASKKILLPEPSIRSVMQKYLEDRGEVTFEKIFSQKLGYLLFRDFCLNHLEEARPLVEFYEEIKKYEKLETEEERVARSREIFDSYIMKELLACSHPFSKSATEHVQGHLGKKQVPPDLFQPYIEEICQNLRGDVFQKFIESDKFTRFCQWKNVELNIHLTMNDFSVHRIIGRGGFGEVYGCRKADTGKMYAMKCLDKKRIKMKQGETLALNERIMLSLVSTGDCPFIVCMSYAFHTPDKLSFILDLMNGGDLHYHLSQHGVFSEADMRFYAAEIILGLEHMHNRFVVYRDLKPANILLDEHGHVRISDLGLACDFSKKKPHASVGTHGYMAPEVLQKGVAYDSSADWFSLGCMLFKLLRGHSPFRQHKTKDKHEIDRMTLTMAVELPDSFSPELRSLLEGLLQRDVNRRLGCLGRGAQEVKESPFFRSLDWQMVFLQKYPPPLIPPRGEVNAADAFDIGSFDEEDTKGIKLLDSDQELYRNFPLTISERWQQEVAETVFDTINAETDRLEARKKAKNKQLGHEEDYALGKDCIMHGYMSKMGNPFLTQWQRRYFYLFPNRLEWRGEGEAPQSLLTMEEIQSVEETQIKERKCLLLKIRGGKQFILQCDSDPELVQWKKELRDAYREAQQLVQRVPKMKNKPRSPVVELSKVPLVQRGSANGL
Chain of AP-2 complex subunit beta (Homo sapiens) (P63010 whole entry, looked up, the tested form may be a part, one chain of several): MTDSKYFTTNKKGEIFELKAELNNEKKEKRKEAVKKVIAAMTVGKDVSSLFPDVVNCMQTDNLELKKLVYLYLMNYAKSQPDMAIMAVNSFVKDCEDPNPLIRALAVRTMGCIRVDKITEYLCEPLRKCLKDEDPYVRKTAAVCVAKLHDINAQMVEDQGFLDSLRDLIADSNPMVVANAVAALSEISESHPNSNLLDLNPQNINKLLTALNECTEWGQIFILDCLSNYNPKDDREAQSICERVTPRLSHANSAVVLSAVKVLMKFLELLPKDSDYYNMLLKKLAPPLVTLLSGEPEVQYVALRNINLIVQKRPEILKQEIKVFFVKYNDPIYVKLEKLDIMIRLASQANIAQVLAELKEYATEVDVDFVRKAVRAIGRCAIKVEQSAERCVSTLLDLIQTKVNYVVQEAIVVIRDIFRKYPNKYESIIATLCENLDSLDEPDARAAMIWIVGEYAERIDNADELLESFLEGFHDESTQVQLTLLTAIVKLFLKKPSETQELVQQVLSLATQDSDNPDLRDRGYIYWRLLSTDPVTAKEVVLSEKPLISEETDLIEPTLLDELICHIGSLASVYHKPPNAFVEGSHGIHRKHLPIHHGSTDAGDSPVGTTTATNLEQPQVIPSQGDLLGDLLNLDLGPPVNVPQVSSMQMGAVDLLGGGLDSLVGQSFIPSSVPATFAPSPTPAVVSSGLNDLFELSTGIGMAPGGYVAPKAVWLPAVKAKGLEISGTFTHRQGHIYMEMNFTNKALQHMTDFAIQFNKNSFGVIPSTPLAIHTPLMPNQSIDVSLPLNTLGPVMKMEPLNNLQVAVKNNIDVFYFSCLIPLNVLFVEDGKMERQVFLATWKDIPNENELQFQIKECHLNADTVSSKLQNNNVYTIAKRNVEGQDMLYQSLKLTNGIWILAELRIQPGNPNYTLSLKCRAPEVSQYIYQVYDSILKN
Chain of Integrin beta-1 (Homo sapiens) + Integrin alpha-4 (Homo sapiens) (P05556 whole entry, looked up): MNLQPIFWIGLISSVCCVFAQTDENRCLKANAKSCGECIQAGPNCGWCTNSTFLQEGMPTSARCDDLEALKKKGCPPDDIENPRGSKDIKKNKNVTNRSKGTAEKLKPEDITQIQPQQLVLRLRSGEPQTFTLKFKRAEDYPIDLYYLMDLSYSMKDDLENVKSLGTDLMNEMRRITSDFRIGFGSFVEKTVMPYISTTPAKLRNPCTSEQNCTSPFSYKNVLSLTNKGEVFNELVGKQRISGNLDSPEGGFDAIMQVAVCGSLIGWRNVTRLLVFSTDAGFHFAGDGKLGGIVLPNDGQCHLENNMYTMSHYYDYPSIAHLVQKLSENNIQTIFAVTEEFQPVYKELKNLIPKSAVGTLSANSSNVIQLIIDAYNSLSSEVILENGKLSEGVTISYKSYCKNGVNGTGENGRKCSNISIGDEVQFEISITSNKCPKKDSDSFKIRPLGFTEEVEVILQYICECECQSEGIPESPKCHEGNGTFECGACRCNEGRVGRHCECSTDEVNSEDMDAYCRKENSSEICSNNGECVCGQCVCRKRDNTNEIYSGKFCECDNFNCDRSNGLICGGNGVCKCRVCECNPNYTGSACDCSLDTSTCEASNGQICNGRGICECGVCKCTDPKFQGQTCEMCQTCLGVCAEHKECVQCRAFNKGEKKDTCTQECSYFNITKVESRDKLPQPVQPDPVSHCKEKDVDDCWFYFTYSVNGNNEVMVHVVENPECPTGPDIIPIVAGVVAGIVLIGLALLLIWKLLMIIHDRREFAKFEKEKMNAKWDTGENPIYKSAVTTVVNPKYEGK
Chain of Integrin beta-1 (Homo sapiens) + Integrin alpha-4 (Homo sapiens) (P13612 whole entry, looked up): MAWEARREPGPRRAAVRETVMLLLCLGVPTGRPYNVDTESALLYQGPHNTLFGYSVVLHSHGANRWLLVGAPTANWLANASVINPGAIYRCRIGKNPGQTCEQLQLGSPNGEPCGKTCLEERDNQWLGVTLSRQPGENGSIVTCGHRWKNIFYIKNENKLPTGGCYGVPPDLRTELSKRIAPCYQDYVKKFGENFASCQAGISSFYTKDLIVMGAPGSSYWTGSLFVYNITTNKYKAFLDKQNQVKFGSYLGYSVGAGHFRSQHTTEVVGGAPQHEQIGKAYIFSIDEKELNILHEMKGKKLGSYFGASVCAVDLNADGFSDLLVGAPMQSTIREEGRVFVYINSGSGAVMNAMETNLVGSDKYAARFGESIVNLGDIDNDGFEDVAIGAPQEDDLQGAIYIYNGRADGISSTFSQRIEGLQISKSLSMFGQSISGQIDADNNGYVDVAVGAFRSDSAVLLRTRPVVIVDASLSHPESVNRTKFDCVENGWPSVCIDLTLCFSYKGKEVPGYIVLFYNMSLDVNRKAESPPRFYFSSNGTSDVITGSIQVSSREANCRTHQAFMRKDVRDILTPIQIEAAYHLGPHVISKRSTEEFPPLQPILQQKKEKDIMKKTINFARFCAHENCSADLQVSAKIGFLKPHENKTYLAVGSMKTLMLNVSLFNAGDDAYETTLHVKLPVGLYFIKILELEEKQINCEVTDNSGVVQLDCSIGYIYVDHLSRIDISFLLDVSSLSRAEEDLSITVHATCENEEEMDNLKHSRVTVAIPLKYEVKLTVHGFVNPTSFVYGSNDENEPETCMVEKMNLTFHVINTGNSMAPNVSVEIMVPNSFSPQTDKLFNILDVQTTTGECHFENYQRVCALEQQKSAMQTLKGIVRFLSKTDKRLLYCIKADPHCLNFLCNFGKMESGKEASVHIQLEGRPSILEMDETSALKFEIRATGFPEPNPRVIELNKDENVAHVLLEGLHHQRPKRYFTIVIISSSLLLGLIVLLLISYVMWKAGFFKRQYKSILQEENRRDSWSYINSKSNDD

In the case of `C/C=C(/C(=C/C)c1ccc(O)cc1)c1ccc(O)cc1`, in test [1], the percent of DMSO control GFP was 90.4% (inactive). Moreover, the GFP response vs DMSO in test [2] is 135% (inactive); in test [4], 81.4% (inactive). Also, the percent response of DMSO control in test [3] was 95.2% (inactive). The GFP response, % of DMSO in test [5] was 87.7% (inactive). In test [6], this compound had a double positive events of 63.9%. The vesicle binding response in [6] was 170% (inactive). Further, the inhibition is 8.4% (inactive) in test [7], 13.1% (inactive) in test [11] and 4% (inactive) in test [15]. The superoxide response (% of plate) in test [8] was 91.4% (inactive). Moreover, in [9], the aptamer binding inhibition is 2% (inactive). Also, the response in test [10] was -4.98% (inactive); in [12], -1.75% (inactive). Also, the binding (% of control) in [13] was 101% (inactive). For the same compound, in test [14], the efflux inhibition (fraction of control) was 0.48 (active). In addition, the differentiation response in test [16] is -7.37% (inactive).
On to `O=C(CC(NC(=O)OCc1ccccc1)C(=O)O)OCc1ccccc1` (stereo not given), for which the percent of DMSO control GFP in test [1] is 106% (inactive). Further, the GFP response vs DMSO in [2] is 99.3% (inactive); in test [4], 98% (inactive). Further, the percent response of DMSO control in test [3] was 107% (inactive). Also, the GFP response, % of DMSO in test [5] is 99.5% (inactive). The compound further yielded a double positive events in test [6] of 63.2%. Further, the vesicle binding response in [6] was 160% (inactive). Also, the inhibition in test [7] is 18.2% (inactive); in [11], -5.06% (inactive); in test [15] it was 22% (inactive). In addition, the superoxide response (% of plate) in test [8] was 94.6% (inactive). In test [9], the aptamer binding inhibition is 4% (inactive). Besides, the response in test [10] was -5.78% (inactive); in test [12], -3.27% (inactive). Further, the binding (% of control) in [13] was 97.1% (inactive). Also, the efflux inhibition (fraction of control) in test [14] was -0.07 (inactive). In addition, the differentiation response in [16] is -2.69% (inactive).
On to `CC(NC(=O)c1ccc(N2CCNCC2)c([N+](=O)[O-])c1)C12CC3CC(CC(C3)C1)C2` (stereo not given), for which the percent of DMSO control GFP in test [1] is 92.8% (inactive). Also, the GFP response vs DMSO in [2] was 111% (inactive); in test [4], 114% (inactive). In addition, in [3], the percent response of DMSO control was 101% (inactive). Moreover, the GFP response, % of DMSO in test [5] was 92.6% (inactive). In addition, the double positive events in test [6] stood at 56.9%. Moreover, the vesicle binding response in test [6] was 87.2% (inactive). Moreover, the inhibition was 9.13% (inactive) in test [7], -4.72% (inactive) in [11] and 7% (inactive) in test [15]. Also, in [8], the superoxide response (% of plate) was 101% (inactive). The aptamer binding inhibition in [9] is -1% (inactive). Also, the response is -1.73% (inactive) in test [10] and 0.8% (inactive) in test [12]. The binding (% of control) in [13] was 98.2% (inactive). The efflux inhibition (fraction of control) in test [14] is -0.1 (inactive). Also, the differentiation response in test [16] was -23.2% (inactive).
Take `NS(=O)(=O)c1cc2c(cc1Cl)NC(C1C[C@H]3C=C[C@@H]1C3)NS2(=O)=O` (stereo not given in full): in [1], the percent of DMSO control GFP was 104% (inactive). The GFP response vs DMSO in test [2] is 106% (inactive); in test [4], 105% (inactive). Moreover, the percent response of DMSO control in test [3] was 105% (inactive). Besides, the GFP response, % of DMSO in [5] was 106% (inactive). The compound further had a double positive events in test [6] of 61.8%. Further, in [6], the vesicle binding response was 153% (inactive). Also, the inhibition in test [7] was -19.9% (inactive); in test [11] it was 11.5% (inactive); in test [15], 10% (inactive). Besides, the superoxide response (% of plate) in test [8] was 98.5% (inactive). The aptamer binding inhibition in [9] is 2% (inactive). Further, the response in test [10] was -2.86% (inactive); in [12], -7.8% (inactive). Further, the binding (% of control) in test [13] was 97.3% (inactive). The efflux inhibition (fraction of control) in test [14] is 0.03 (inactive). In addition, the differentiation response in [16] is -17.7% (inactive).
Regarding `O=C(O)c1ccc(C(=O)C(=O)c2ccccc2)cc1`, in [1], the percent of DMSO control GFP was 104% (inactive). Further, the GFP response vs DMSO is 98.3% (inactive) in [2] and 101% (inactive) in test [4]. For the same compound, the percent response of DMSO control in test [3] was 109% (inactive). For the same compound, in test [5], the GFP response, % of DMSO is 102% (inactive). In [6], this compound displayed a double positive events of 65.4%. The vesicle binding response in [6] was 304% (inactive). Further, the inhibition in test [7] was -17.1% (inactive); in [11], 1.48% (inactive); in test [15] it was -10% (inactive). In addition, the superoxide response (% of plate) in test [8] is 110% (inactive). For the same compound, the aptamer binding inhibition in [9] was 3% (inactive). Further, the response is 4.67% (inactive) in test [10] and 0.41% (inactive) in [12]. For the same compound, the binding (% of control) in test [13] was 96.6% (inactive). Also, in [14], the efflux inhibition (fraction of control) is -0.01 (inactive). Moreover, the differentiation response in test [16] is -6.6% (inactive).
